# From PubChem BioAssay (NCATS)
# “And” between values parts separate entries of the source, which are not always exact repeats. Identical values can stand only once. Results filed as inconclusive are left out. Where a call stands in place of a potency, no number is given. Where a structure was tested more than once in an assay, its records may differ in their call. The source made the active and inactive calls. Unless noted, calls follow the shape of the dose curve; as a rule, active = well fitted curve in the direction sought with a large enough effect; inconclusive = small, poorly fitted or top-dose-only effect, or another doubt; inactive = no such curve, though single readings can be large; an effect the other way counts as inactive or inconclusive.
# Columns and labels:
# [1] = molecular target: Cytochrome P450 1A2 (Homo sapiens) (UniProt P05177); assay: p450-cyp1a2 (AID 410; calls by dose curve; also: potency is read from the fitted curve at half-maximal effect)
# In short: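 Luminescent demethylation readout: Luciferin-ME (100uM, equal to Km) turned over by 20nM CYP1A2 for 60 min at room temperature after NADPH regeneration addition, following 10 min compound preincubation. Normalization used 57 uM furafylline as full inhibition.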
# [2] = molecular target: Glucocorticoid receptor (Homo sapiens) (UniProt P04150); assay: GR-GFP Redistribution (AID 450;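 active = compounds whose dose series gives a full or clear partial fitted curve of increased nuclear translocation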; also: potency is read from the fitted curve at half-maximal effect); conditions: U2OS GR-GFP nuclear translocation, laser cytometry, 2 h
# [3] = molecular target: Glucocorticoid receptor (Homo sapiens) (UniProt P04150); assay: GR-EFC Redistribution (AID 451; calls by dose curve; also: potency is read from the fitted curve at half-maximal effect); conditions: CHO-K1 GR-EFC translocation, beta-gal luminescence, 2 h
# In short: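 CHO-K1 cells stably expressing nuclear-localized β-gal enzyme acceptor and GR fused C-terminally to the enzyme donor fragment; ligand-driven nuclear translocation restores β-gal by complementation. Compounds titrated up to 46 uM final, 2 h at 37 °C; luminescence read.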
# [4] = molecular target: Mitogen-activated protein kinase 10 (Mus musculus) (UniProt Q61831); assay: JNK3 AlphaScreen Assay (AID 530; active = well fitted curve in either direction with a large enough effect, not every such curve was filed as active;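 also: kinase came from lysate of stimulated human HepG2 cells; signal reports phosphorylation of biotinylated GST-cJun 1-79 at Ser73 with 10 µM ATP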)
# In short: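 Phosphorylation of biotinylated GST-cJun(1-79) at Ser73 is measured by AlphaScreen proximity luminescence. Enzyme is JNK3 in HepG2 lysates activated with interleukin-1beta and tumor necrosis factor alpha; ATP is 10 uM final.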
# [5] = molecular target: Cytochrome P450 2C9 (Homo sapiens) (UniProt P11712); assay: qHTS Assay for Inhibitors and Substrates of Cytochrome P450 2C9 (AID 883); also: nearly all actives have a fitted effect of over 60% in size; also: potency is read from the fitted curve at half-maximal effect
# In short: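 A luminogenic readout tracked human CYP2C9 (10nM) converting deoxyluciferin (100uM, at KM) in 25mM KPO4 during 60 min at 37C with regenerated NADPH. Values normalized to 57uM sulphaphenazole as complete inhibition.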
# [6] = molecular target: Cytochrome P450 3A4 (Homo sapiens) (UniProt P08684); assay: qHTS Assay for Activators of Cytochrome P450 3A4 (AID 885); also: nearly all actives have a fitted effect of over 65% in size
# In short: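 Using 20nM recombinant human CYP3A4 in potassium phosphate (200mM), substrate Luciferin-PPXE at 25uM, luminescent luciferin detection followed a 60-min RT NADPH reaction; data scaled to 57 uM ketoconazole.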
# [7] = qHTS Assay for Lipid Storage Modulators (AID 1519; calls by dose curve); conditions: Drosophila S3 cells, BODIPY lipid droplet/cell ratio, laser cytometry, cells loaded with oleic acid; for activity change, negative = inhibition: at 57.5 µM (top of the series)
# In short: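 Cells seeded at 5,000 per well were treated with compounds over a concentration series and loaded with oleic acid (400 uM, as added). Lipid droplet fluorescence (488 nm excitation, 500-530 nm channel) was read by laser-scanning cytometry and normalized to 20 uM Triacsin C.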
# [8] = molecular target: Ubiquitin carboxyl-terminal hydrolase 1 (Homo sapiens) (UniProt O94782); assay: Inhibitors of USP1/UAF1: Pilot qHTS (AID 504865);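 also: rhodamine fluorescence freed from ubiquitin-rhodamine substrate followed over time; top concentration of the series differs between compounds; nearly all actives have a fitted effect of over 35% in size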
# In short: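 In 50mM HEPES pH 7.8 containing 0.5mM EDTA, 1mM TCEP, 0.1 mg/ml BSA and 0.01% Tween-20, 1nM USP1/UAF1 is exposed to compound for 15 min, then Ub-Rho (150nM final) is added and fluorescence is read over time.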
# [9] = molecular target: DNA dC->dU-editing enzyme APOBEC-3G (Homo sapiens) (UniProt Q9HC16); assay: qHTS for inhibitors of Vif-A3G interactions: Validation (AID 588379)
# In short: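 Yellow fluorescence (Ex 488, Em 500-530) of Vif-coexpressing HeLa A3G-eYFP cells, scanned by Acumen cytometer, reports blocked A3G degradation. Cells plated at 700/well overnight at 37 deg C before compound addition, then a further overnight compound incubation at 37 deg C.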
# [10] = system: Zika virus NS2B-NS3 protease; assay: Primary screen GU AMC qHTS for Zika virus inhibitors (AID 1347154); also: nearly all actives have a fitted effect of over 70% in size
# In short: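 Unlinked Zika NS2B hydrophilic domain/NS3 protease domain noncovalent complex (25 nM final) in 10 mM Tris-HCl pH 8.0, 0.01% Tween 20, with AMC peptide substrate. Fluorescence (ex 340, em 450 nm) change over 15 min, room temperature; percent inhibition fitted to 4-parameter Hill equation.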
# [11] = Primary qHTS for small molecule stabilizers of the endoplasmic reticulum resident proteome: Secreted ER Calcium Modulated Protein (SERCaMP) assay (AID 1508630)
# In short: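 The SH-SY5Y reporter protocol was run at 3 concentrations up to 38.3 uM (primary) or 11 concentrations (follow-up): 16 h compound, 100 nM thapsigargin for 4 h, then extracellular luciferase luminescence.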
# [12] = AP1 Signaling Pathway (AID 357; active = well fitted curve in either direction with a large enough effect, not every such curve was filed as active;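 also: ME-180 reporter cells stimulated with EGF at its EC50 level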); conditions: ME-180 AP-1-bla reporter, EGF-induced, beta-lactamase ratio, 5 h; at 38 µM (top of the series)
# In short: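 Cells are seeded overnight, exposed to compound titrations and an EC50 level of EGF for 5 hours at 37 °C, then loaded with CCF4 dye for 2.5 hours. Beta-lactamase activity under the AP-1 element is read as a blue/green ratio.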
# [13] = NFAT Signaling Pathway (AID 444; active = well fitted curve in either direction with a large enough effect, not every such curve was filed as active;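 also: carbachol stimulus at about its EC50 of 1 µM final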); conditions: Jurkat NFAT-bla M1, carbachol, beta-lactamase ratio, 5 h; at 38 µM (top of the series)
# In short: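 Jurkat cells carrying an NFAT-driven β-lactamase reporter and co-transfected muscarinic M1 receptor were treated with compound plus carbachol (1 uM final, an EC50 level) for 5 h at 37 °C. CCF4 loading followed for 1 h at RT; 460/530 nm ratio gave %activity.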
# [14] = molecular target: 3',5'-cyclic-AMP phosphodiesterase 4B (Homo sapiens) (UniProt Q07343); assay: qHTS Assay for Inhibitors of PDE-IV (AID 607; active = well fitted activation curve with a large enough effect in the main read-out, with a control signal flat, not every such curve was filed as active)
# In short: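 Live HEK293 cells with a modified cyclic nucleotide-gated (CNG) channel report intracellular cAMP via membrane-potential dye fluorescence (ex 535/em 590 nm). Endogenous PDE-IV was targeted. Compounds were tested at up to 22.9 uM final; RO 20-1724 100 uM served as control.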
# [15] = molecular target: Guanine nucleotide-binding protein G(i) subunit alpha-1 (Homo sapiens) (UniProt P63096); assay: qHTS Assay for Inhibitors of RGS12 GoLoco Motif Activity (Green Fluorophore) (AID 879);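 also: negative values mean loss of peptide binding seen as reduced polarization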
# In short: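 A drop in FITC polarization marked displacement of the FITC-tagged RGS12 GoLoco peptide (10 nM) from Gαi1 (50 nM). Compounds were incubated 10 min at room temperature in Tris pH 7.5 buffer containing 150 mM NaCl, 0.1 mM GDP and 0.05% NP40; unlabeled peptide titration served as control.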
# [16] = molecular target: Cytochrome P450 2D6 (Homo sapiens) (UniProt P10635); assay: qHTS Assay for Inhibitors and Substrates of Cytochrome P450 2D6 (AID 891);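 also: luciferin methyl ether substrate demethylated by CYP2D6 with NADPH regeneration; nearly all actives have a fitted effect of over 60% in size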
# In short: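 Luminescent read-out of luciferin formed by 5 nM human CYP2D6 demethylating 30 uM Luciferin-ME EGE (Km level) over 60 min at room temperature after NADPH regeneration addition. Data normalized to full inhibition by 1.43 uM quinidine.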
# [17] = molecular target: Cytochrome P450 2C19 (Homo sapiens) (UniProt P33261); assay: qHTS Assay for Inhibitors and Substrates of Cytochrome P450 2C19 (AID 899); also: nearly all actives have a fitted effect of over 60% in size
# In short: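 NADPH-dependent conversion of Luciferin-H EGE (10uM, at KM) by 5nM enzyme in 50mM KPO4, 60 min at 37C following 10 min compound preincubation. Stopped with luciferin detection buffer; luminescence read after 20 min.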
# [18] = molecular target: Muscarinic acetylcholine receptor M1 (Rattus norvegicus) (UniProt P08482); assay: qHTS Assay for Antagonists of Acetylcholine Muscarinic M1 Receptor: Kinetic Measurement of Intracellular Calcium Response (AID 943);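 also: Fluo-4 calcium signal as peak divided by basal fluorescence over 4 min; nearly all actives have a fitted effect of over 75% in size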
# In short: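 Antagonism measured as reduction of carbachol-evoked (EC80, 100 nM final) calcium flux in rat M1-CHO cells after 10 min compound exposure. Fluo-4 signal read kinetically; ratio of maximal to basal fluorescence.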
# [19] = molecular target: Pyruvate kinase (Leishmania mexicana) (UniProt Q27686); assay: qHTS Validation Assay for Inhibitors of Leishmania Mexicana Pyruvate Kinase (AID 945)
# In short: (§1)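 Luminescent ATP detection (PKLight) after a 1 h room-temperature reaction of 0.2 nM LmPYK E451W mutant with 0.5 mM PEP and 0.1 mM ADP at pH 7.2. Activity is normalized to DMSO-only control wells.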
# [20] = molecular target: Pyruvate kinase PKM (Homo sapiens) (UniProt P14618); assay: qHTS Assay for Activators of Human Muscle Pyruvate Kinase (AID 954; active = well fitted curve in the direction sought with a large enough effect, not every such curve was filed as active)
# In short: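 Screening used highly purified human pyruvate kinase M2 under submaximal activity, with PEP at its Km and ADP below Km. After an hour at room temperature, ATP was read by luciferase luminescence.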
# [21] = molecular target: Alpha-galactosidase A (Homo sapiens) (UniProt P06280); assay: Counterscreen for Glucocerebrosidase Inhibitors: qHTS Assay for Human alpha-Galactosidase at pH 4.5 (AID 992)
# In short: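 Each compound is preincubated briefly with 2 nM enzyme before substrate addition (80 uM); plates then sit 20 min at ambient temperature, are quenched with 1M NaOH/1M glycine, and read fluorometrically.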
# [22] = molecular target: alpha-glucosidase (Oryza sativa, rice) (UniProt Q653V4); assay: Counterscreen for Glucocerebrosidase Inhibitors: qHTS Assay for Rice alpha-Glucosidase at pH 5.0 (AID 997)
# In short: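 Endpoint fluorogenic assay at pH 5.0: compounds (0.7 nM to 77 uM) titrated against 4 nM rice enzyme and 400 uM 4-MU-alpha-glucoside for 20 min at room temperature; NaOH/glycine stop, read ex 365/em 440 nm, Hill-fitted AC50.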
# [23] = Stat Signaling Pathway (AID 446; active = well fitted curve in either direction with a large enough effect, not every such curve was filed as active;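 also: ME-180 cervical cancer cells given 40 pM IL-6 alongside compound; SIE-controlled beta-lactamase reporter measured as 460/530 nm FRET emission ratio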); conditions: ME-180 (cervical carcinoma) SIE beta-lactamase reporter, IL-6 stimulated, 5 h; at 38 µM (top of the series)
# In short: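 Overnight-plated ME-180 cells bearing a STAT Inducible Element beta-lactamase reporter; 5 h co-exposure to compound and 40 pM IL-6; values normalized to 300 pM IL-6 and 125 nM JAK inhibitor controls.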
# [24] = molecular target: Pyruvate kinase (Leishmania mexicana) (UniProt Q27686); assay: qHTS Validation Assay for Activators of Leishmania Mexicana Pyruvate Kinase (AID 959)
# In short: as §1
# [25] = measured here: cell count channel max response
# [26] = measured here: lipid channel max response
# Sequence of 3',5'-cyclic-AMP phosphodiesterase 4B (Homo sapiens) (Q07343 whole entry, looked up): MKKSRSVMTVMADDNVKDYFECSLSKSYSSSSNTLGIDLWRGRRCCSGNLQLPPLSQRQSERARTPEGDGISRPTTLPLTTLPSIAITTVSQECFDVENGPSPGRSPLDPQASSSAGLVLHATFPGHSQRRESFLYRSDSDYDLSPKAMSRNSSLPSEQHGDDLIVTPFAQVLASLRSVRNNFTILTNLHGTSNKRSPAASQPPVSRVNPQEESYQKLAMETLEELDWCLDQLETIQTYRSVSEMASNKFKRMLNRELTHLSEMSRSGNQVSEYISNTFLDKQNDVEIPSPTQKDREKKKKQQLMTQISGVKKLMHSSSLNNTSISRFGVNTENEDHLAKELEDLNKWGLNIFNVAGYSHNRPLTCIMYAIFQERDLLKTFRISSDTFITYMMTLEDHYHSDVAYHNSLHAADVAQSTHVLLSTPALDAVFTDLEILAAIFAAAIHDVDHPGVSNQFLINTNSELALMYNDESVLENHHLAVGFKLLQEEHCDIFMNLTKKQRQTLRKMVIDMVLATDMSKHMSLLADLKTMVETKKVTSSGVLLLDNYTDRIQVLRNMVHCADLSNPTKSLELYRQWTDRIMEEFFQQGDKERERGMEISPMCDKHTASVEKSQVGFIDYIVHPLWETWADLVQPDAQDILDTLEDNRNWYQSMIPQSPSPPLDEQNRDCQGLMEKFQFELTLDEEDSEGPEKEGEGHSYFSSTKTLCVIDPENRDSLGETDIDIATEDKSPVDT
# Sequence of Cytochrome P450 1A2 (Homo sapiens) (P05177 whole entry, looked up): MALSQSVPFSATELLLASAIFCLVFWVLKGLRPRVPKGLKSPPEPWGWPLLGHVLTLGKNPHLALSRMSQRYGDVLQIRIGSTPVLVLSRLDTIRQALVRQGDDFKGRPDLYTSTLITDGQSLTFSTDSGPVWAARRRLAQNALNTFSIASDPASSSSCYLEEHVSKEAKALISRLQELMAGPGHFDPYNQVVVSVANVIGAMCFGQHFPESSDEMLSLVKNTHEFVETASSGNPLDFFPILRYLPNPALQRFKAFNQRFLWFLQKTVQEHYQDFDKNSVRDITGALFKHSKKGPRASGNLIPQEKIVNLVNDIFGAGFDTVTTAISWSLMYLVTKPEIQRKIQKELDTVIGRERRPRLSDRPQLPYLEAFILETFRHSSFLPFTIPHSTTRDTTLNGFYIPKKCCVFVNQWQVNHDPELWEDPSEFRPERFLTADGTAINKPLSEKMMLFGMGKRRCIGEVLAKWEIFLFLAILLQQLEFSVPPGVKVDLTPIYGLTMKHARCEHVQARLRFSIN
# Sequence of Pyruvate kinase (Leishmania mexicana) (Q27686 2-499 E452W): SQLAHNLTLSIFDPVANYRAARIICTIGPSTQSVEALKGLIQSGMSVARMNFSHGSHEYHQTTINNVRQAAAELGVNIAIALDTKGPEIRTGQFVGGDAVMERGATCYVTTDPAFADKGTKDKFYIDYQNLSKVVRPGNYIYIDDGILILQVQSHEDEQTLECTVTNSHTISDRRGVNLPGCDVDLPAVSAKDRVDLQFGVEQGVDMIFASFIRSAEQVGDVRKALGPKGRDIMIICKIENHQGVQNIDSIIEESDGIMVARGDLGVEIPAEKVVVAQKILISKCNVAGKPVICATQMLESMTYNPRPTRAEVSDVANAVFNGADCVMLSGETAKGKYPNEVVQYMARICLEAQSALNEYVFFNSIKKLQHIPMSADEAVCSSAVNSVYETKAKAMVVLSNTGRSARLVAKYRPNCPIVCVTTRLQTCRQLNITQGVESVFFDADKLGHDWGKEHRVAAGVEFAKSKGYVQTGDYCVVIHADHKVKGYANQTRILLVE
# Sequence of Ubiquitin carboxyl-terminal hydrolase 1 (Homo sapiens) (O94782 whole entry, looked up): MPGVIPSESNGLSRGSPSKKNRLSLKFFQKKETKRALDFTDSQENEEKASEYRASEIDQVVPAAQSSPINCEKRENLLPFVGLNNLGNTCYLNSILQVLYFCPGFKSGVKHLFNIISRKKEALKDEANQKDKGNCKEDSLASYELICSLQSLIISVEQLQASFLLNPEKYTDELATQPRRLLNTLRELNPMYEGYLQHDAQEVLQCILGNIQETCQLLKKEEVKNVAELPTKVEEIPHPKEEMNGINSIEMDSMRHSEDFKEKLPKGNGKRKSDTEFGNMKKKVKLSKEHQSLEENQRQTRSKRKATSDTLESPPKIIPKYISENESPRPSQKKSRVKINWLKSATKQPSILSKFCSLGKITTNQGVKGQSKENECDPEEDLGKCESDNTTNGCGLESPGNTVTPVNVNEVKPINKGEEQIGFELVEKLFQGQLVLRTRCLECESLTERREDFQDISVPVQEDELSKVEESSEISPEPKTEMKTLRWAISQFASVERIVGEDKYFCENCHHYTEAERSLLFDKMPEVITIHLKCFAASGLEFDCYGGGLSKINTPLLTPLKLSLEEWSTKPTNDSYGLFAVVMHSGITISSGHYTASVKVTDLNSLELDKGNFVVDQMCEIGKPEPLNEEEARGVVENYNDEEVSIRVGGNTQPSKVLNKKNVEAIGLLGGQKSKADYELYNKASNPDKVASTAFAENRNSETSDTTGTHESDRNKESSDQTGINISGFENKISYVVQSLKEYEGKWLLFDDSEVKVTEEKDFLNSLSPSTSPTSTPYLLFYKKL
# Sequence of DNA dC->dU-editing enzyme APOBEC-3G (Homo sapiens) (Q9HC16 whole entry, looked up): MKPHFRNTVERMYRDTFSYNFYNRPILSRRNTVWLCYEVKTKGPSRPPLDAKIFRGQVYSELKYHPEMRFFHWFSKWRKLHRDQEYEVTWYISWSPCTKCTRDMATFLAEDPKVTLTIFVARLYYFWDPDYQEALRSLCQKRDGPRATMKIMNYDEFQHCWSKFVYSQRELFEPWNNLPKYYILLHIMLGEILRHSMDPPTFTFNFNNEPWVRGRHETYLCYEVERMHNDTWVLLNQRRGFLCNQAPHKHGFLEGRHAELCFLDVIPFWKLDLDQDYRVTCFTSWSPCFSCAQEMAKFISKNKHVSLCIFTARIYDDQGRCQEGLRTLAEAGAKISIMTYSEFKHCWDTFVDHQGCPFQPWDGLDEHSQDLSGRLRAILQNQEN
# Sequence of Glucocorticoid receptor (Homo sapiens) (P04150 whole entry, looked up, the tested form may be a part): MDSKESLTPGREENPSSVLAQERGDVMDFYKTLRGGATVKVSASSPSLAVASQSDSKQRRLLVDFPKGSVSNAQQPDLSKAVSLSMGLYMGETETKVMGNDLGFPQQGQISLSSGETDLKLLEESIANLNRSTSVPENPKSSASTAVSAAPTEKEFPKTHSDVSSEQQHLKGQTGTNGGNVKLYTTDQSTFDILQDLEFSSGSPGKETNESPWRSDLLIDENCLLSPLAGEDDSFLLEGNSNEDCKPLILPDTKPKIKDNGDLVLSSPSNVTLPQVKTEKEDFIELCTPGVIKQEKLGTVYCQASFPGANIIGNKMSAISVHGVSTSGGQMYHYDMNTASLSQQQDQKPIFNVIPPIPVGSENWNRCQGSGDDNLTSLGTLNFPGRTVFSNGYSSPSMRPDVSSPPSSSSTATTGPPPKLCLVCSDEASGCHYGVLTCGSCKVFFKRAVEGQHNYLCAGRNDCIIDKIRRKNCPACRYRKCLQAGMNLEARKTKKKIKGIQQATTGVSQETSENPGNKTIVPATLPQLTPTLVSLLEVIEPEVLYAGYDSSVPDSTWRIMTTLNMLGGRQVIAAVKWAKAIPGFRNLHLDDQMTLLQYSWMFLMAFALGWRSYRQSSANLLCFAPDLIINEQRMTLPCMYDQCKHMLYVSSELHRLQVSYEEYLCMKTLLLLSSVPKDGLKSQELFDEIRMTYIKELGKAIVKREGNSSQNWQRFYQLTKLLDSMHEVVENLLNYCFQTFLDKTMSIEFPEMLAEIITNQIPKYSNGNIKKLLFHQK
# Sequence of Muscarinic acetylcholine receptor M1 (Rattus norvegicus) (P08482 whole entry, looked up): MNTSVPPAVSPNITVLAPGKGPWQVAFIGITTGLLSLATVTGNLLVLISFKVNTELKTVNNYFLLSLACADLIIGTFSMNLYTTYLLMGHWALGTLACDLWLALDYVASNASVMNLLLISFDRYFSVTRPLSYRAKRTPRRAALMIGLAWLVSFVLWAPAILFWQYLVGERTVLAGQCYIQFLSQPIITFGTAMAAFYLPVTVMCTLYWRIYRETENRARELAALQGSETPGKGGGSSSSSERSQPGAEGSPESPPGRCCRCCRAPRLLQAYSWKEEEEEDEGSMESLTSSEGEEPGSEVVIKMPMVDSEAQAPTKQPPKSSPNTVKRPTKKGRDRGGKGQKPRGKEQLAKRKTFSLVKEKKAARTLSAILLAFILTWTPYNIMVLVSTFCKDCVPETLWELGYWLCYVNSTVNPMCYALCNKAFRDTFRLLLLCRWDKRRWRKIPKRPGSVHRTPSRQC
# Sequence of Cytochrome P450 3A4 (Homo sapiens) (P08684 whole entry, looked up): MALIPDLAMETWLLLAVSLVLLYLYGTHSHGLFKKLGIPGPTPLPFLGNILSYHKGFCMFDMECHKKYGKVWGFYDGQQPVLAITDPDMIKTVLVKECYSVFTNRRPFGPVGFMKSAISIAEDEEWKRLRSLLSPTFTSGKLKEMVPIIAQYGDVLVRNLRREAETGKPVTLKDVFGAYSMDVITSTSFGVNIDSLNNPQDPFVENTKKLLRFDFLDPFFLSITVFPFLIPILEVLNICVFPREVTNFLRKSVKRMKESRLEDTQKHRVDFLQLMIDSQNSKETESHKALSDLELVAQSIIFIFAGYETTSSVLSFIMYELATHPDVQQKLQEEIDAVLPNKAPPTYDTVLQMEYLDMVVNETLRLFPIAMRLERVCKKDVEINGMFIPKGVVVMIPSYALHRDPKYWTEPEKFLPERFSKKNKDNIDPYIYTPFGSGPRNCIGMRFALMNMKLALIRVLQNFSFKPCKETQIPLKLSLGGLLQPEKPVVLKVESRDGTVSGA
# Sequence of Guanine nucleotide-binding protein G(i) subunit alpha-1 (Homo sapiens) (P63096 whole entry, looked up): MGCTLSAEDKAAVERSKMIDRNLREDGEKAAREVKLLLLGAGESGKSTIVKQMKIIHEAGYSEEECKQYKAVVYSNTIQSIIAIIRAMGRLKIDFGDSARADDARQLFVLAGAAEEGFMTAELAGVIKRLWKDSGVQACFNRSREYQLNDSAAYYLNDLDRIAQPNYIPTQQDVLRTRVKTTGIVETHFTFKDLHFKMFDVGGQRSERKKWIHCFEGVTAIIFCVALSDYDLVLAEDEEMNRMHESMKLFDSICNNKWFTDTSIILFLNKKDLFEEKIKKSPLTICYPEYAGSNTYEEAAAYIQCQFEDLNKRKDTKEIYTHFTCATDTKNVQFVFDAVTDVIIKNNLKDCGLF
compound,measurement,setting,value
COc1cc(N)c(Cl)cc1C(=O)CCC1CCN(CCNS(C)(=O)=O)CC1,Potency,[1],inactive
same,Potency,[2],> 46 µM (inactive)
same,Potency,[3],> 46 µM (inactive)
same,Potency,[4],inactive
same,Potency,[5],0.251 µM (active)
same,Potency,[6],inactive
same,"activity change, negative = inhibition",[7],6.39% (inactive)
same,max response,[7]; [25],24.1%
same,max response,[7]; [26],32.4%
same,Potency,[8],inactive
same,Potency,[9],inactive
same,Potency,[10],inactive
same,Potency,[11],inactive
NC[C@](O)(CS(=O)(=O)O)c1ccc(Cl)cc1,"activity change, negative = inhibition",[12],6.15% (inactive)
same,Potency,[1],inactive and 31.6 µM (active)
same,"activity change, negative = inhibition",[13],-5.4% (inactive)
same,Potency,[2],> 46 µM (inactive)
same,Potency,[3],> 46 µM (inactive)
same,Potency,[4],inactive
same,Potency,[14],inactive
same,outcome,[15],inactive
same,Potency,[5],inactive
same,Potency,[6],inactive
same,Potency,[16],inactive
same,Potency,[17],inactive
same,Potency,[18],inactive
same,Potency,[19],inactive
same,outcome,[20],inactive
same,outcome,[21],inactive
same,outcome,[22],inactive
same,"activity change, negative = inhibition",[7],-5.03% (inactive)
same,max response,[7]; [25],11.5%
same,max response,[7]; [26],9.5%
same,Potency,[9],inactive
same,Potency,[10],inactive
same,Potency,[11],inactive
N[C@]1(C(=O)O)CCc2cc(C(=O)O)ccc21,"activity change, negative = inhibition",[12],2.45% (inactive)
same,"activity change, negative = inhibition",[13],3.1% (inactive)
same,"activity, negative = inhibition",[23],-13% (inactive)
same,Potency,[2],> 46 µM (inactive)
same,Potency,[3],> 46 µM (inactive)
same,Potency,[4],inactive
same,Potency,[14],inactive
same,outcome,[15],inactive
same,Potency,[18],inactive
same,Potency,[19],inactive
same,outcome,[20],inactive
same,Potency,[24],15.8 µM (active)
same,outcome,[21],inactive
same,outcome,[22],inactive
same,"activity change, negative = inhibition",[7],5.84% (inactive)
same,max response,[7]; [25],14.2%
same,max response,[7]; [26],23.6%
same,Potency,[9],inactive
same,Potency,[10],inactive
same,Potency,[11],inactive
C=C[C@@]1(C)CC(=O)[C@@]2(O)[C@@]3(C)[C@@H](O)CCC(C)(C)[C@@H]3[C@H](O)[C@H](OC(C)=O)[C@@]2(C)O1,Potency,[1],31.6 µM (active)
same,Potency,[2],> 46 µM (inactive)
same,Potency,[3],> 46 µM (inactive)
same,Potency,[4],inactive
same,"activity change, negative = inhibition",[7],-0.114% (inactive)
same,max response,[7]; [25],13.9%
same,max response,[7]; [26],18.7%
same,Potency,[8],inactive
same,Potency,[9],inactive
same,Potency,[10],inactive
same,Potency,[11],inactive
O=C(O)COc1ccc(OCCNC[C@@H](O)COc2ccccc2)cc1,Potency,[1],39.8 µM (active)
same,Potency,[2],> 46 µM (inactive)
same,Potency,[3],> 46 µM (inactive)
same,Potency,[4],inactive
same,"activity change, negative = inhibition",[7],3.49% (inactive)
same,max response,[7]; [25],8.13%
same,max response,[7]; [26],11.4%
same,Potency,[8],inactive
same,Potency,[9],inactive
same,Potency,[10],inactive
same,Potency,[11],inactive
